Assay outcomes (PubChem BioAssay)
HPGD block: HPGD (human) dehydrogenase inhibition; P15428; purified HPGD, NADH fluorescence kinetic, PGE2 substrate; Potency, µM, actives largely listed as inhibitors; actives 4.3% (n = 150,000); active = well fitted inhibition curve with a large enough effect, not every such curve was filed as active; inconclusive = small, poorly fitted or top-dose-only effect, or another doubt; inactive = no such curve, though single readings can be large or run the other way
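NADH formation kinetics: reaction with 30 uM PGE2 and 1 mM NAD+ (final), 20 nM enzyme, Tris-HCl pH 8 with Tween 20, after 15 min compound preincubation at room temperature. Fluorescence change, last versus first of five reads.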
ALDH1A1 inh: inhibitors of human aldehyde dehydrogenase 1A1. Potency, µM (doses to about 75.3 µM), actives largely listed as inhibitors. Purified ALDH1A1, NADH fluorescence, propionaldehyde substrate. actives 7.3% (n = 220,000); active = well fitted inhibition curve with a large enough effect, not every such curve was filed as active; inconclusive = small, poorly fitted or top-dose-only effect, or another doubt; inactive = no such curve, though single readings can be large or run the other way
IMPase Li inh: IMPase inhibition in cells with lithium potentiation; CHO-M1 cells, IP1 TR-FRET (IP-One), carbachol + lithium; AID 1457; actives 0.35% (n = 210,000); Potency, µM (top dose mostly 59.4 µM), hits mostly inhibitors;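 also: IP1 builds up when IMPase is blocked and the TR-FRET signal falls; nearly all actives have a fitted effect of over 50% in size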
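CHO cells stably expressing M1 receptor (2000/well) were cultured 16–30 h, then exposed to compounds with a small lithium addition for 30 min at 37C. IP1 was measured by TR-FRET competition; AC50 from Hill fits.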
PNC assembly inh: blocks assembly of the perinucleolar compartment; PC3M PTB-GFP, PNC prevalence imaging, 16 h; hits give low values; activity change (PNC), negative = inhibition, % at 10 µM; actives 3.1% (n = 140,000);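 active = readout at or below -70, meaning at least 70% loss of cells showing the perinucleolar compartment, a nuclear body marking cancer cells; inconclusive = readout between -30 and a set limit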
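PC3M cells stably expressing PTB-GFP, 750–1000 cells/well, treated 16 h at 37 °C with compound (23 nl of library stock), in duplicate. After paraformaldehyde fixation and Hoechst stain, imaged at 20x; PNC prevalence scored by image analysis.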
IMPase inh: membrane-permeable compound that blocks inositol monophosphatase | P97697 | CHO-M1 cells, IP1 accumulation, HTRF TR-FRET ratio | inhibition (IP1 accumulation), % at 46.1 µM | 120,000 tested, under 10 active | AID 901; active = well fitted curve in the direction sought with a large enough effect in the signal ratio, not every such curve was filed as active; inconclusive = small, poorly fitted or top-dose-only effect, or a change in a side signal; inactive = no such curve, though single readings can be large or run the other way; the % refers to the signal ratio;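 also: cells stimulated with carbachol in lithium chloride buffer; higher means more IMPase inhibition seen as more IP1 and lower FRET ratio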
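Seeded CHO-M1 cells were dosed with compound at up to 46 uM, stimulated with carbachol for 30 min, then lysed in IP-One detection reagents. Higher IP1 lowers the TR-FRET signal.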
12-hLO inh: blocks human 12-lipoxygenase activity; P18054; purified 12-hLO, xylenol orange hydroperoxide absorbance; actives 0.12% (n = 150,000); Potency, µM (top dose mostly 57.1 µM), most hits filed as inhibitors; also: nearly all actives have a fitted effect of over 55% in size
Target sequence (P18054 whole entry, looked up): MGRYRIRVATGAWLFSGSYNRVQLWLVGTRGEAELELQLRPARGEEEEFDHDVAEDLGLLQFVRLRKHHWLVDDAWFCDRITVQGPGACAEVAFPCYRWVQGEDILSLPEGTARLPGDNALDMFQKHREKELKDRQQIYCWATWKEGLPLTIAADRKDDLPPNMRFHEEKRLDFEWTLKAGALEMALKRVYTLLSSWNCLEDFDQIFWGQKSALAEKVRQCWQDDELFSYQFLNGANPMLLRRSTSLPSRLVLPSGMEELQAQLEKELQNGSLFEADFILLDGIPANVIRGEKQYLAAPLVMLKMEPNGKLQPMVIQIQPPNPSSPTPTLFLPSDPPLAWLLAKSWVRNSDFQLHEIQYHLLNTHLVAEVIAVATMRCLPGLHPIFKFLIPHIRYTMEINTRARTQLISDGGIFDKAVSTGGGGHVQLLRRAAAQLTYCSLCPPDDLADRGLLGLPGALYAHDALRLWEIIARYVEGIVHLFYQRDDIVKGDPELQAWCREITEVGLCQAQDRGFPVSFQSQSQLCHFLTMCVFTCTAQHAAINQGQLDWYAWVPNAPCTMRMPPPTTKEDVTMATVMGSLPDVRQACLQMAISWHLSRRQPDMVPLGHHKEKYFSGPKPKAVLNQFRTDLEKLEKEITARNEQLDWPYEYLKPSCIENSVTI
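Hydroperoxide formation by human 12-lipoxygenase from 40 uM arachidonic acid was followed colorimetrically via ferric-xylenol orange complex, using the 573/405 nm absorbance ratio. Enzyme concentration was 150 nM, with 30 min reaction at room temperature.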
A number is an active result; [ ] = remark or other dose. This is a sample that favours compounds with a hit; in the whole collection about 11% have one here. Unless noted, calls follow the shape of the dose curve; as a rule, active = well fitted curve in the direction sought with a large enough effect; inconclusive = small, poorly fitted or top-dose-only effect, or another doubt; inactive = no such curve, though single readings can be large; an effect the other way counts as inactive or inconclusive.

`CCn1nc(C)c(NC(=O)CCSc2nc(-c3ccco3)cc(C(F)(F)F)n2)c1C` gave HPGD block inconclusive, ALDH1A1 inh 28µM, IMPase Li inh inactive, PNC assembly inh inactive, IMPase inh inactive and 12-hLO inh inactive.
COCCN1C(=O)C(=O)/C(=C(/O)c2ccc(OC(C)C)cc2)C1c1cccnc1 (stereo unspecified) was read as HPGD block inactive, ALDH1A1 inh inactive, IMPase Li inh 10µM, PNC assembly inh inconclusive, IMPase inh inactive and 12-hLO inh inactive.
Screening Nc1nccs1 returned HPGD block inactive, ALDH1A1 inh inactive, IMPase Li inh inactive and 12-hLO inh inactive.
Screening Cc1cc(NC(=O)c2ccc3c(c2)C(=O)N(Cc2ccccc2)C3=O)no1 returned ALDH1A1 inh inactive and IMPase Li inh inactive.
For COCCN(C(=O)C(F)(F)F)C(C(=O)NC1CCCCC1)c1ccco1 (stereo unspecified) the results were HPGD block inactive, ALDH1A1 inh 4.7µM, IMPase Li inh inactive, PNC assembly inh inconclusive, IMPase inh inactive and 12-hLO inh inactive.
CN(C)CCCN1C(=O)C(=O)/C(=C(/O)c2ccc(OCc3ccccc3)cc2)C1c1cccnc1 (stereo unspecified) was read as HPGD block inactive, ALDH1A1 inh inconclusive, IMPase Li inh inactive, PNC assembly inh inactive, IMPase inh inactive and 12-hLO inh inactive.
For CCOC(=O)c1sc2ncn(/N=C/c3cccnc3)c(=O)c2c1C the results were HPGD block inactive, ALDH1A1 inh 0.071µM, IMPase Li inh inactive, PNC assembly inh inactive, IMPase inh inactive and 12-hLO inh inactive.
Screening COc1cc(NC2c3ncccc3C(=O)N2Cc2ccco2)cc(OC)c1 (stereo unspecified) returned HPGD block inactive, ALDH1A1 inh 16µM, IMPase Li inh inactive, PNC assembly inh inactive, IMPase inh inactive and 12-hLO inh inactive.
`CC(=O)/C=C/c1ccccc1O` gave ALDH1A1 inh inactive and IMPase Li inh inactive.
Clc1ccccc1-c1nn2c(COc3ccccc3)nnc2s1 was read as HPGD block 28µM, ALDH1A1 inh 20µM, IMPase Li inh inactive, PNC assembly inh inactive, IMPase inh inactive and 12-hLO inh inactive.
Cc1ccc2[nH]c(=O)c(CN(Cc3cccs3)Cc3nnnn3Cc3ccccc3)cc2c1 was read as HPGD block inconclusive, ALDH1A1 inh 14.1µM, IMPase Li inh inactive, PNC assembly inh inactive, IMPase inh inactive and 12-hLO inh inactive.
For CCCCNC(=S)N=Nc1c(O)n(Cc2ccccc2)c2ccccc12 the results were ALDH1A1 inh 20µM, PNC assembly inh inactive, IMPase inh inactive and 12-hLO inh inactive.
For CC1=C(C(=O)OC2CCCC2)C(c2ccccc2C(F)(F)F)CC(=O)N1 (stereo unspecified) the results were IMPase inh inactive.
Cc1cccc(OCC(=O)Nc2ccc(Cl)c(-c3nc4ncccc4o3)c2)c1C was read as IMPase inh inactive.
Cn1c([N+](=O)[O-])cnc1CN1CCN(CCO)CC1 was read as HPGD block inactive, ALDH1A1 inh inactive[13.5 µM], IMPase Li inh inactive and 12-hLO inh inactive[11.4 µM].
For CN(C)C(=O)CN1CCN(C(=O)CCl)CC1 the results were ALDH1A1 inh 2.8µM and IMPase Li inh inactive.
For CC(C)Sc1nc2c(c(=O)n(C)c(=O)n2C)n1Cc1ccc(Cl)cc1 the results were HPGD block inactive, ALDH1A1 inh 8.9µM, IMPase Li inh inactive, PNC assembly inh inactive, IMPase inh inactive and 12-hLO inh inactive.
CCc1cccc(CC)c1NC(=S)NCCc1c(C)[nH]c2ccccc12 was read as HPGD block inactive, ALDH1A1 inh inactive, IMPase Li inh inactive, PNC assembly inh inactive and 12-hLO inh inconclusive.
Oc1c(Br)cc(Br)cc1/C=N/NC(=S)N[C@H]1CC2C=CC1C2 (stereo partly specified) was read as ALDH1A1 inh 12.6µM.
Screening CN(Cc1ccccc1)S(=O)(=O)c1ccc(Cl)nc1 returned HPGD block inactive, ALDH1A1 inh 22.4µM, IMPase Li inh inactive, PNC assembly inh inactive, IMPase inh inactive and 12-hLO inh inactive.
For c1ccc(-c2ccccc2OCCCN2CCCC2)cc1 the results were HPGD block inactive, ALDH1A1 inh inconclusive, IMPase Li inh inactive, PNC assembly inh -107.0 and 12-hLO inh inactive.
COc1ccc(C2=NOC(Cn3c(Cc4ccc(Cl)cc4)nc4c3c(=O)n(C)c(=O)n4C)C2)cc1 (stereo unspecified) was read as HPGD block inconclusive, ALDH1A1 inh inconclusive, IMPase Li inh inactive, PNC assembly inh -108, IMPase inh inactive and 12-hLO inh inactive.
Screening CCOC(=O)N1CCN(C(=O)c2csc3c2CCCCC3)CC1 returned HPGD block inactive, ALDH1A1 inh inconclusive, IMPase Li inh inactive, PNC assembly inh inconclusive, IMPase inh inactive and 12-hLO inh inactive.
`N=c1ccn2c(n1)O[C@@H]1[C@H](O)[C@H](CO)O[C@@H]12` gave HPGD block inactive, ALDH1A1 inh inactive, IMPase Li inh inactive, IMPase inh inactive and 12-hLO inh inactive.
Screening CCN1C(C)=C(C(=O)OC)C(c2ccccc2)N2C(=O)[C@](O)(C(=O)OC)C(c3ccccc3)C(C(=O)c3ccccc3)=C12 (stereo partly specified) returned ALDH1A1 inh inactive[13.5 µM].
Screening CCCCN(C)C1=CC2=CC(=C(C#N)C#N)CCC2CC1 (stereo unspecified) returned HPGD block inactive, ALDH1A1 inh inconclusive, IMPase Li inh inactive, PNC assembly inh -82.6 and 12-hLO inh inactive.
Screening S=C(c1ccc(-c2ccccc2Cl)o1)N1CCOCC1 returned HPGD block 8.9µM, ALDH1A1 inh 7.9µM, IMPase Li inh inactive, PNC assembly inh inconclusive, IMPase inh inconclusive and 12-hLO inh inactive.
